High-throughput results: PubChem BioAssay, several laboratories
Shn3 inh set2 – Schnurri-3 reporter inhibition in Clone20 osteoblasts; 360,000 tested, 0.52% active; AID 588674; Clone20 osteoblast Shn3 3'UTR firefly luciferase, 24 h; inhibition, % at 12.5 µM;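 active means mean inhibition of at least 75% with every replicate also reaching 75%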;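 further: 0% = median of neutral control wells and 100% = pilot-screen positive control compound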
EBV LMP1 NFkB – Epstein-Barr LMP1 NF-kappaB reporter inhibition | LMP1-induced NF-kappaB luciferase reporter cells, luminescence | inhibition, % at 12.5 µM | 350,000 tested, 0.69% active | AID 504558; in the data active means inhibition above about 41%;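 further: 0% = neutral control wells and 100% = reference inhibitor control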
HIF-2a inh – HIF-2a inhibition; 786-0 RCC cells HIF-2a reporter, luciferase luminescence, overnight; inhibition, % at 18.8 µM; 360,000 tested, 0.72% active; AID 624352;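 active means inhibition of the luminescence signal of 40% or more relative to plate controls, in a single-dose primary screen at 18.75 µM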
TROY NFkB inh – TROY signaling inhibition. inhibition, % at 10 µM. 360,000 tested, 0.98% active. Q293 LMP1-TROYcd NF-kB luciferase reporter, 4 h;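 active means compounds whose plate-normalised and pattern-corrected inhibition of the luciferase reporter signal at the single screening dose is 50% or more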
TWEAK-Fn14 inh – blocks TWEAK-Fn14 interaction in a reporter cell assay | TWEAK-stimulated Fn14 reporter cells, luciferase luminescence, 8 h | inhibition, % at 10 µM | 360,000 tested, 2% active; in the data active means inhibition above about 50%
TRPM1 prom inh – inhibitors of MITF-driven TRPM1 promoter in melanoma cells; SK-MEL-5 TRPM1 promoter luciferase, 24 h; inhibition, % at 12.5 µM; 330,000 tested, 0.83% active; AID 488899;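 active means mean inhibition across replicates of 60% or more, whatever share of single replicates reaches that level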
An asterisk follows results filed as active; ? = inconclusive; nt = not tested or not shown. Hits are enriched below; roughly 3.4% of the tested compounds scored in any of these assays.

SMILES | Shn3 inh set2 | EBV LMP1 NFkB | HIF-2a inh | TROY NFkB inh | TWEAK-Fn14 inh | TRPM1 prom inh
OC[C@@H]1CN(Cc2ccc(-c3ccccc3)cc2)C[C@H](n2cnc3c(Nc4ccccc4)ncnc32)O1 | ? | nt | -42.5 | 38.7 | 92.4* | nt
CCOC(=O)[C@]12CCC=C1N(Cc1cccc3ccccc13)C(=O)[C@H](CC(=O)NCCCCc1ccccc1)C2 | nt | nt | -0.3 | 0.9 | 5.6 | nt
COc1ccc(/C=C2/Sc3ccc(C(=O)NCCN4CCCCCC4)cc3NC2=O)cc1 | 52.7 | -1.3 | 2.9 | -16.8 | -46.5 | 95.3*
C/C(O)=C(\C#N)c1nc2ccccc2[nH]1 | 2.2 | 1.1 | 2.4 | 20.6 | 8.6 | -5.4
COC(=O)c1c(C)oc2ccc(N(C(=O)c3ccncc3)S(=O)(=O)c3ccc(C)cc3)cc12 | 61.5 | 25.8 | 0.6 | 59.2* | 56.2* | 40.5
Cc1ccc(NC(=O)Nc2nnc(CSCCOc3ccc(Cl)cc3)s2)cc1 | 18.0 | -2.9 | 8.2 | 12.8 | 9.6 | 9.2
CC(C)CC(=O)Nc1ccc(C(=O)CN2C(=O)NC3(CCOc4ccccc43)C2=O)cc1 (stereo unspecified) | 8.7 | 2.7 | 1.9 | -21.1 | -8.6 | 4.8
CC(C)C(=O)Nc1nnc(S(=O)(=O)N(C)c2ccc(Cl)cc2)s1 | -4.2 | -3.3 | 7.1 | 19.2 | 71.9* | -2.4
Cc1cc(C)c(S(=O)(=O)N2CCCc3ccccc32)c(C)c1 | -25.1 | 1.2 | 19.2 | 16.6 | 7.6 | 11.8
O=C(NNC(=O)c1csc(-c2cccs2)n1)c1ccc(Cl)cc1 | -12.4 | nt | -129.6 | -60.8 | 7.0 | nt
COc1ccccc1-c1cc(C(=O)N2CCCC2)no1 | -85.5 | -12.5 | -187.5 | -19.6 | 15.6 | -51.2
Cc1ccc(NC(=O)CN(C(=O)N2CCN(C)CC2)S(=O)(=O)c2ccc(C)cc2)cc1 | -10.8 | -4.1 | 13.1 | 55.2* | -5.5 | -5.7
CC(C)c1cccc(-c2csc(C(O)c3ccco3)n2)c1 (stereo unspecified) | -13.7 | nt | -125.5 | -45.2 | -3.6 | nt
N#Cc1ccc(OCC(=O)NNC(=S)NC2CCCCC2)cc1 | -6.1 | 2.2 | 0.3 | -0.7 | 14.2 | 1.6
Cc1c(C)c2cccnc2c2ncccc12 | 82.6 | 86.3* | -15.0 | 6.5 | -36.1 | 82.8*
COc1ccc(-c2nc(-c3cccc(C)c3)no2)cc1OC | -68.7 | -38.3 | -319.4 | -80.1 | -9.4 | -46.6
CC(C)(C)c1ccc(-c2nc(-c3ccncc3)no2)cc1 | 3.1 | -9.8 | -93.8 | 72.4* | 78.8* | -2.7
Cc1ccc(-c2nnn3c2nc(Cl)c2ccccc23)cc1 | -10.4 | -5.8 | -93.6 | -30.2 | -15.3 | 14.9
Cc1nn(C)c(C)c1/C=C(/C(=O)C(C)(C)C)n1cncn1 | -11.0 | -2.9 | 18.6 | -4.0 | 12.1 | 9.1
COc1cccc(NC(=O)CN(C)C(C)C(=O)N2CCCC2)c1 (stereo unspecified) | -28.2 | 6.5 | -1.1 | -3.8 | 4.8 | -4.2
Nc1c(S(=O)(=O)c2ccccc2)c2nc3ccccc3nc2n1/N=C/c1cccc(O)c1 | 48.5 | -16.6 | -14.5 | 16.4 | 73.2* | 14.6
COc1ccc(-c2cc3nc(NCc4ccc(NC(C)=O)cc4)n(C)c(=O)c3s2)cc1OC | -4.4 | nt | -3.7 | 18.9 | -38.2 | nt
CN(Cc1ccccc1)C(=O)C(=O)c1c[nH]c2ccccc12 | 4.9 | 0.5 | 5.8 | -0.5 | 12.4 | nt
c1cc(-c2cc3cc(N4CCOCC4)ccc3o2)cs1 | -26.9 | 2.5 | -247.4 | 37.8 | 65.2* | -31.5
Cc1ccc(C)c(N2N=C(C(=O)Nc3cccc(S(=O)(=O)N4CCCCC4)c3)CCC2=O)c1 | 14.4 | 4.2 | 19.4 | -19.2 | 3.0 | 16.3
SMILES | Shn3 inh set2 | EBV LMP1 NFkB | HIF-2a inh | TROY NFkB inh | TWEAK-Fn14 inh | TRPM1 prom inh
S=C(NCCCN1CCOCC1)N1CCN(c2nc(-c3ccc(Cl)cc3)cs2)CC1 | 0.8 | 44.1* | 5.6 | 45.4 | 36.7 | 31.0
Nc1cc(=O)[nH]c(SCCSc2cc(Cl)ccc2Cl)n1 | 1.1 | 51.4* | 19.3 | -12.0 | -21.1 | 49.0
COc1ccc(C(=O)CC(Sc2ccccc2N)c2ccc(OC)cc2)cc1 (stereo unspecified) | -10.6 | -73.1 | -132.6 | 12.8 | 79.8* | nt
COc1ccccc1NS(=O)(=O)c1cccc(C(=O)OCC(=O)Nc2cc(C)on2)c1 | 26.5 | -6.4 | 18.2 | -8.7 | 28.7 | 4.6
CC1(C(=O)Nc2cnc3ccccc3c2)CCN1Cc1ccccc1OC(F)F (stereo unspecified) | 27.6 | nt | -15.6 | 30.6 | 22.1 | nt
COc1cc2c(c(OC)c1OC)C(=O)C(=Cc1ccccc1)O2 | -24.8 | 3.0 | -175.2 | -5.6 | -17.6 | -8.7
CCCCCCCCN1C(=O)[C@H](CC(=O)NCCCOC)C[C@@]2(C(=O)OCC)CCCC=C12 | nt | nt | 8.6 | -19.3 | -5.9 | nt
Cc1cc(C)nc(CCNC(=O)c2cc(COc3ccc(F)cc3Cl)on2)n1 | 2.0 | -8.1 | -4.5 | 76.2* | -21.0 | 3.0
O=C1Nc2ccccc2Oc2cc([N+](=O)[O-])ccc21 | -36.2 | 10.7 | 21.4 | -11.3 | 25.5 | 30.8
CC(C)N1CCN(c2ccc(OC[C@H]3CO[C@](Cn4cncn4)(c4ccc(Cl)cc4Cl)O3)cc2)CC1 | 2.2 | 56.3* | 6.7 | 2.6 | -28.0 | -8.5
COc1ccccc1NS(=O)(=O)c1cccc(C(=O)OCc2nc3ccccc3s2)c1 | -69.5 | -12.4 | -110.2 | 67.7* | 57.8* | -6.5
CC(C)n1c(SCC(=O)N2c3ccccc3Sc3ccccc32)nc2c1c(=O)n(C)c(=O)n2C | 29.1 | 12.6 | 14.9 | 11.5 | -15.6 | -1.3
COc1ccc2[nH]c3c(c2c1)CCN1C(=O)C(CC(=O)NCCc2ccccn2)C[C@H](C(=O)N2CCCCC2)[C@@]31CCc1ccccc1 (stereo partly specified) | 7.8 | 3.3 | 6.8 | 4.5 | 7.5 | 6.4
O=C(O)c1ccc(S(=O)(=O)NN=Cc2c[nH]c3ccccc23)cc1 | 6.5 | -7.0 | 11.4 | -9.9 | -5.4 | nt
COc1cccc(NC(=O)Nc2nnc(CC(=O)Nc3ccccc3)s2)c1 | -4.5 | 3.6 | 10.4 | 30.0 | 50.6* | -15.6
COc1cc(CC(NC(C)=O)C(=O)NC2CCN(C(=O)c3ccc(C)cc3)CC2)cc(OC)c1 (stereo unspecified) | -7.4 | -10.5 | 13.0 | -11.5 | 3.2 | 1.6
CCOc1ccc(NC(=O)Cn2cc(C(=O)CC)c3ccccc32)cc1 | 2.0 | 70.9* | 4.5 | 7.0 | 11.1 | -27.2
CSc1ccccc1NC(=O)c1ccc(CN2CCOCC2)cc1 | -25.5 | -12.0 | -91.7 | -19.4 | -10.2 | -1.3
O=C(Nc1ccccc1[N+](=O)[O-])c1cccc(N2C(=O)CCC2=O)c1 | -7.2 | -5.8 | -6.7 | 2.0 | 13.9 | 9.1
CC(=O)c1ccc2c(c1)CC1(C2)Cc2cc3c(cc2C1)C(=O)CC3 (stereo unspecified) | 41.5 | 4.6 | -27.3 | 51.2* | 56.5* | -8.3
